SARS PLpro yeast: blocks SARS-CoV papain-like protease in a yeast assay | Potency, µM (doses to about 32.9 µM), for inactives: at the highest dose activity, positive = growth rescue, hits mostly activators | AID 485353 | 330,000 tested, 0.19% active | S. cerevisiae expressing SARS-CoV PLpro, growth rescue; calls by dose curve; note: potency is the fitted concentration of half-maximal effect; 0% is about no effect; nearly all actives have a fitted effect of over 55% in size
Pf growth 96h: P. falciparum growth inhibition at 96 hour, primary screen for plastid delayed-death inhibitors | P. falciparum luciferase reporter growth, 96 h | Potency, µM (doses to about 28.7 µM), without a hit: top-dose activity change, negative = inhibition, usual class: inhibitors | 320,000 tested, 6.9% active; note: potency is the fitted concentration of half-maximal effect; % is set by controls: 0 for no effect and ±100 for the full control effect
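Infected RBCs, 2% Hct / 0.05% parasitemia final; luciferase-reporter P. falciparum; cpd 96 h, 37 C, 5% CO2; luciferase detection reagent; luminescence.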
NS1 inh: blocks influenza NS1 protein function; Potency, µM (top dose mostly 46.1 µM), inactives show at the top dose activity, positive = more growth; 270,000 tested, 0.4% active; calls by dose curve; note: potency is the fitted concentration of half-maximal effect; actives are rising curves; nearly all actives have a fitted effect of over 50% in size
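Read-out: OD600 growth recovery of NS1-expressing budding yeast. Cells grown overnight at 30C in -URA glucose medium, washed, resuspended and diluted 1:100 in 2% galactose assay medium, pH 6.0. Same strain lacking NS1 served as positive control.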
CHX counter: counter-screen for Shiga toxin inhibitors: cycloheximide protein synthesis inhibition. AID 2314. cell reporter, cycloheximide protein synthesis inhibition counterscreen. max response, %. 300,000 tested, 12% active; in the data active = max response mostly above about 13%, no sharp cut-off; inactive = mostly below about 14%; note: read at 38.3 µM for the half of the compounds with a filed dose; 0% is about no effect
Pf growth 48h: inhibits P. falciparum growth in the first generation, 48 h | P. falciparum luciferase growth in erythrocytes, 48 h | Potency, µM (series often up to 28.7 µM), without a hit: at the highest dose activity change, negative = inhibition, hits mostly inhibitors | 310,000 tested, 5.9% active | AID 504832; note: potency is the fitted concentration of half-maximal effect; % is set by controls: 0 for no effect and ±100 for the full control effect
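Parasite viability was followed by luminescence of a genomically integrated firefly luciferase. Cultures held 0.1% parasitemia at 2% hematocrit (final), incubated under 5% CO2 at 37 C.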
Shiga inhibitor: blocks Shiga toxin action in Vero cells | 290,000 tested, 9.2% active | AID 2315 | Vero cells, Shiga toxin protein synthesis inhibition reporter | inhibition, % at 38.7 µM; in the data active = inhibition mostly above about 28%, no sharp cut-off; inactive = mostly below about 43%; note: 0% is about no effect
* marks the source's active call; other numbers are inactive results; ? = inconclusive; / = no result given; [ ] = dose if it differs, or a comment. Rows were chosen to be rich in hits. Some 21% of all compounds tested hit in one or more screens of this group. Unless noted, calls come from the whole dose curve; as a rule, active = well fitted inhibition curve with a large enough effect; inconclusive = small, poorly fitted or top-dose-only effect, or another doubt; inactive = no such curve, though single readings can be large or run the other way.

SMILES	SARS PLpro yeast	Pf growth 96h	NS1 inh	CHX counter	Pf growth 48h	Shiga inhibitor
COCCN(Cc1cc2c(C)cc(C)cc2nc1Cl)C(=O)c1ccccc1F	0%	1.9µM*	/	1	?	-12
Cc1ccnc(NC(=O)CCC2COc3ccccc3O2)c1 (stereo not given)	-1%	/	-5%	13*	24%	17
COCCCNC(=S)Nc1cccc2ncccc12	3%	-7%	/	-1	-3%	-11
Cc1ccc(NC(=S)N(CCCN2CCCC(C)C2)Cc2ccco2)cc1C (stereo not given)	-1%	-4%	-3%	-1	-18%	14
COCCNC(=O)Cn1nc(C)c([N+](=O)[O-])c1C	-1%	3%	2%	1	11%	-8
CCOC(=O)c1sc(-c2ccccc2)cc1N	-13%	/	-11%	59*	146%	116*
O=C(Cn1cc(C(F)(F)F)ccc1=O)N/N=C/c1ccccc1	0%	25%	/	-1	18%	-9
CCC(CO)Nc1nc2ccc(Cl)cc2c2ccccc12 (stereo not given)	3%	?	-6%	-2	-48%	-8
O=C(CSCc1ccc(F)cc1)Nc1ccc(N2CCOCC2)cc1N1CCOCC1	8%	13µM*	/	/	5.9µM*	/
CCCCS(=O)(=O)N1CCCC(C(=O)Nc2ccc3c(c2)CCC3)C1 (stereo not given)	4%	-26%	-10%	-2	17%	-3
O=C(NC(=O)c1ccccc1)NC1(C(F)(F)F)OCCO1	0%	28%	0%	48*	/	84*
Cc1ccc(S(=O)(=O)N2CCN(c3ccccc3)CC2)cc1C(N)=O	0%	13µM*	/	-5	-19%[5.75 µM]	-4
CC(C)(C)c1cc(CCC(=O)NNC(=S)NC(=O)c2ccccc2)cc(C(C)(C)C)c1O	5µM*	?	-18%	-1	13µM*	7
COc1ccc2c(c1)CC/C2=N\OC(=O)c1ccccc1C	-16%	?	/	50*	?	135*
CCOC(=O)Cc1csc(NC(=O)CCc2ccc(S(=O)(=O)N3CCOCC3)cc2)n1	-3%	?	-3%	-4	2.6µM*	-3
O=C(NCc1nc2ccccc2[nH]1)c1cccc(S(=O)(=O)N2CCOCC2)c1	-1%	-28%	-2%	-1	/	-10
C=CCNC(=S)N1CCN(c2ccc([N+](=O)[O-])cc2)CC1	-5%	?	-2%	1	1.7µM*	-14
COc1ccc(N(C(=O)c2ccco2)C(C(=O)NC2CCCC2)c2ccc(N(C)C)cc2)cc1OC (stereo not given)	15%	101%	-7%	7	13µM*	14
O=C(NCCC1=CCCCC1)C1CCN(S(=O)(=O)c2cccc3nsnc23)CC1	3%	1.9µM*	4%	-3	?	-7
CCCCCc1ccc(-c2nnc(N)s2)cc1	-4%	29%	-37%	43*	-12%	74*
CC[C@H](C)[C@H](NC(=O)[C@H](CCC(=O)O)NC(=O)[C@H](CC(N)=O)NC(=O)[C@@H](N)[C@@H](C)O)C(=O)N[C@H](C(=O)N[C@@H](CCC(=O)O)C(=O)N[C@@H](CCC(=O)O)C(=O)N[C@@H](CCC(N)=O)C(=O)N[C@@H](Cc1ccc(O)cc1)C(=O)N[C@H](C(=O)N1CCC[C@H]1C(=O)N[C@@H](CCC(N)=O)C(=O)N[C@@H](CO)C(=O)N[C@@H](CC(C)C)C(=O)N[C@@H](C)C(=O)N[C@H](C(=O)N[C@@H](CC(C)C)C(=O)N[C@@H](CCC(=O)O)C(=O)N[C@@H](CO)C(=O)N[C@H](C(=O)N[C@@H](Cc1ccccc1)C(=O)N[C@@H](CCC(N)=O)C(=O)N[C@@H](CCC(=O)O)C(=O)N[C@@H](CC(C)C)C(=O)NCC(=O)N[C@@H](CCCCN)C(=O)N[C@@H](CC(C)C)C(=O)N[C@H](C(=O)NCC(=O)N1CCC[C@H]1C(=O)N[C@@H](CC(N)=O)C(=O)N[C@@H](CO)C(=O)N[C@@H](CCC(N)=O)C(=O)O)[C@@H](C)O)C(C)C)[C@@H](C)O)[C@@H](C)O)C(C)C	/	/	/	-3	/	-7
O=C(NCc1nc2ccccc2[nH]1)C1=C[C@@H](c2ccc(Br)cc2)C[C@@H](OCCCCO)O1	-2%	?	1%	-3	?	-6
Cc1ccccc1NCc1nnc2n1CCCCC2	0%	9%	3%	-3	-5%	-3
CCC/C=N/NC(=O)CNC(=O)c1ccccc1Cl	-4%	6%	5%	5	39%	5
OCCN1CCN(CCOc2ccccc2-c2ccccc2)CC1	-3%	-35%	11%	-1	-13%	-6
CCCCC[C@H](O)/C=C\[C@@H]1[C@H](O)CC(=O)[C@@H]1CCCCCCC(=O)O	/	5.1µM*	/	/	?	/
O=C(NC1CCCCCC1)c1cc(S(=O)(=O)N2CCOCC2)ccc1N1CCCCC1	-2%	6.6µM*	-3%	-3	?	12
